Common to all, as to conditions: mRNA level, 48 h; actives raise or lower the signal
Read-out in test [1]: Bcl-2 (BAD) gene, BAD (gene 572)
The experiment in a line: LTEA_HepaRG_BAD: Life Technologies and Expression Analysis (LTEA) Assay for Bcl-2 (BAD) gene using HepaRG (AID 2283469). In a few lines: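 Activity values reflect up- or down-regulation of BAD mRNA in human HepaRG hepatic cells treated 48 h in serum-free medium, with eight-point half-log dosing capped at 100 uM and 0.5% DMSO vehicle.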

Read-out in test [2]: Bcl-2 (BAX) gene, BAX (gene 581)
The experiment in a line: LTEA_HepaRG_BAX: Life Technologies and Expression Analysis (LTEA) Assay for Bcl-2 (BAX) gene using HepaRG (AID 2283470). In outline: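 Gene expression measured by Fluidigm qRT-PCR with three housekeeping genes for normalisation. HepaRG cells, plated 48 h beforehand, treated 48 h at up to 100 uM (8-point, half-log) in 0.5% DMSO. Bidirectional fitting versus DMSO.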

Read-out in test [3]: adenosine kinase (ADK) gene, ADK (gene 132)
Kind of test: LTEA_HepaRG_ADK: Life Technologies and Expression Analysis (LTEA) Assay for adenosine kinase (ADK) gene using HepaRG (AID 2283471). In outline:
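Following 48 h exposure of HepaRG cells in 0.5% DMSO (top concentration 100 uM, duplicate wells), ADK mRNA induction or suppression was measured by qRT-PCR, normalised to ACTB/GAPDH/POLR2A, and fitted bidirectionally relative to vehicle.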

Read-out in test [4]: Alpha-fetoprotein (AFP) gene, AFP (gene 174)
The experiment in a line: LTEA_HepaRG_AFP: Life Technologies and Expression Analysis (LTEA) Assay for Alpha-fetoprotein (AFP) gene using HepaRG (AID 2283472). In a few lines:
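AFP transcript measured by TaqMan qRT-PCR with three housekeeping genes for normalization, after 48 h chemical treatment of HepaRG cells (top 100 uM, half-log steps, 0.5% DMSO). Gain or loss fitted against vehicle.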

Read-out in test [5]: BCL2L11 (gene 10018)
The experiment in a line: LTEA_HepaRG_BCL2L11: Life Technologies and Expression Analysis (LTEA) Assay for Bcl-2 (BCL2L11) gene using HepaRG (AID 2283473). In outline:
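Cells were plated, cultured 48 h, switched to serum-free induction medium, then dosed in duplicate for 48 h at eight half-log concentrations up to 100 uM. Lysates underwent RNA isolation and TaqMan qRT-PCR; gain or loss versus DMSO was fitted.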

Read-out in test [6]: Apolipoprotein A-V (APOA5) gene, APOA5 (gene 116519)
Kind of test: LTEA_HepaRG_APOA5: Life Technologies and Expression Analysis (LTEA) Assay for Apolipoprotein A-V (APOA5) gene using HepaRG (AID 2283474). In outline: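 Human liver HepaRG cells are treated 48 h with test chemicals (100 uM top, half-log dilutions, 0.5% DMSO). APOA5 mRNA induction or loss is measured by qRT-PCR relative to vehicle.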

Read-out in test [7]: Apoptosis regulator Bcl-2 (Homo sapiens) (UniProt P10415)
Kind of test: LTEA_HepaRG_BCL2: Life Technologies and Expression Analysis (LTEA) Assay for Bcl-2 gene using HepaRG (AID 2283475). In outline:
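qRT-PCR of BCL2 transcript, normalized to three housekeeping genes (ACTB, GAPDH, POLR2A), after 48 h chemical exposure of HepaRG cells; concentrations top 100 uM with half-log dilutions, 0.5% DMSO vehicle, duplicates; changes up or down fitted relative to vehicle.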

Read-out in test [8]: Bcl-2 (BID) gene, BID (gene 637)
Kind of test: LTEA_HepaRG_BID: Life Technologies and Expression Analysis (LTEA) Assay for Bcl-2 (BID) gene using HepaRG (AID 2283476). In a few lines: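 Duplicate 48 h treatments of HepaRG cells in serum-free induction medium spanned 100 uM downward in half-log steps, 0.5% DMSO. Transcript change quantified by qRT-PCR against three housekeeping genes, fitted up or down versus DMSO.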

Read-out in test [9]: Caspase-3 (Homo sapiens) (UniProt P42574)
The experiment in a line: LTEA_HepaRG_CASP3: Life Technologies and Expression Analysis (LTEA) Assay for cysteine-aspartic acid protease (CASP3) using HepaRG (AID 2283477). In a few lines: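 In HepaRG liver cells dosed for 48 h at up to 100 uM (eight-point, duplicate), CASP3 expression changes are scored by qRT-PCR. Activity is fitted in both directions with 0.5% DMSO as baseline.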

Read-out in test [10]: Cytochrome P450 (CYP24A1), CYP24A1 (gene 1591)
The experiment in a line: LTEA_HepaRG_CYP24A1: Life Technologies and Expression Analysis (LTEA) Assay for Cytochrome P450 (CYP24A1) using HepaRG (AID 2283478). In a few lines: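 Human liver HepaRG cultures receive each chemical for 48 h across an eight-point half-log series topping at 100 uM in 0.5% DMSO. Induction or suppression of CYP24A1 mRNA is scored relative to vehicle after housekeeping-gene normalization.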

Read-out in test [11]: Cytochrome P450 (CYP1A2), CYP1A2 (gene 1544)
Kind of test: LTEA_HepaRG_CYP1A2: Life Technologies and Expression Analysis (LTEA) Assay for Cytochrome P450 (CYP1A2) using HepaRG (AID 2283479). In outline: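 Assesses CYP1A2 mRNA in human HepaRG liver cells after 48 h chemical exposure at up to 100 uM. Values come from qRT-PCR with bidirectional curve fitting relative to DMSO.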

Read-out in test [12]: cysteine-aspartic acid protease (CASP8), CASP8 (gene 841)
The experiment in a line: LTEA_HepaRG_CASP8: Life Technologies and Expression Analysis (LTEA) Assay for cysteine-aspartic acid protease (CASP8) using HepaRG (AID 2283480). In outline: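 Concentration-response in duplicate up to 100 uM (half-log steps, 0.5% DMSO) on differentiated HepaRG cultures for 48 h. Expression change of CASP8 mRNA is determined by TaqMan qRT-PCR with housekeeping-gene normalization.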

Read-out in test [13]: Cytochrome P450 (CYP2B6), CYP2B6 (gene 1555)
Kind of test: LTEA_HepaRG_CYP2B6: Life Technologies and Expression Analysis (LTEA) Assay for Cytochrome P450 (CYP2B6) using HepaRG (AID 2283481). In outline: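 Using 48 h treatment of HepaRG cells in serum-free induction medium, concentrations spanned half-log steps from 100 uM in 0.5% DMSO vehicle. CYP2B6 mRNA induction or loss is scored by qRT-PCR against DMSO.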

Read-out in test [14]: Cytochrome P450 2C19 (Homo sapiens) (UniProt P33261)
Kind of test: LTEA_HepaRG_CYP2C19: Life Technologies and Expression Analysis (LTEA) Assay for CYP2C19 using HepaRG (AID 2283482). In a few lines:
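Human HepaRG liver cells received test chemicals for 48 h (highest 100 uM, half-log dilutions in 0.5% DMSO). CYP2C19 mRNA induction or loss is read by multiplexed qRT-PCR and fitted in both directions versus vehicle.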

Read-out in test [15]: CYP2C8 (gene 1558)
The experiment in a line: LTEA_HepaRG_CYP2C8: Life Technologies and Expression Analysis (LTEA) Assay for CYP2C8 using HepaRG (AID 2283483). In a few lines:
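This is a transcriptional endpoint in HepaRG cultures: 48 h exposure, highest concentration 100 uM. CYP2C8 mRNA is quantified by TaqMan qRT-PCR.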

Read-out in test [16]: CYP2E1 (gene 1571)
Kind of test: LTEA_HepaRG_CYP2E1: Life Technologies and Expression Analysis (LTEA) Assay for CYP2E1 using HepaRG (AID 2283485). In a few lines:
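CYP2E1 transcript measured by Fluidigm qRT-PCR against three housekeeping genes in human HepaRG cells treated 48 h (top 100 uM, half-log steps, 0.5% DMSO vehicle). Gain or loss fitted relative to DMSO baseline.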

Read-out in test [17]: Cytochrome P450 3A4 (Homo sapiens) (UniProt P08684)
Kind of test: LTEA_HepaRG_CYP3A4: Life Technologies and Expression Analysis (LTEA) Assay for CYP3A4 using HepaRG (AID 2283487). In outline: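 In a human hepatic line (HepaRG), duplicate wells were treated 48 h with up to 100 uM chemical in half-log dilutions. Endpoint: CYP3A4 mRNA induction or loss relative to 0.5% DMSO vehicle, by qRT-PCR.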

Read-out in test [18]: CYP2C9 (gene 1559)
Kind of test: LTEA_HepaRG_CYP2C9: Life Technologies and Expression Analysis (LTEA) Assay for CYP2C9 using HepaRG (AID 2283484). In a few lines:
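Eight-point concentration-response (highest 100 uM, half-log dilutions) in HepaRG cells for 48 h; CYP2C9 expression by qRT-PCR normalized to ACTB, GAPDH, POLR2A. Bidirectional fit, DMSO baseline.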

Read-out in test [19]: CYP4A11 (gene 1579)
Kind of test: LTEA_HepaRG_CYP4A11: Life Technologies and Expression Analysis (LTEA) Assay for CYP4A11 using HepaRG (AID 2283486). In outline: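 Readout is CYP4A11 mRNA induction or suppression (qRT-PCR, ACTB/GAPDH/POLR2A normalization) in human HepaRG cells after 48 h chemical treatment, concentrations to 100 uM in 0.5% DMSO, fitted bidirectionally against vehicle.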

Activity calls are given as the source filed them. The calls were made as follows: active = hit-call score of the fitted dose curve at least 0.9, where 1 is the maximum; inactive = score below 0.9.

Chain of Cytochrome P450 3A4 (Homo sapiens) (P08684 whole entry, looked up): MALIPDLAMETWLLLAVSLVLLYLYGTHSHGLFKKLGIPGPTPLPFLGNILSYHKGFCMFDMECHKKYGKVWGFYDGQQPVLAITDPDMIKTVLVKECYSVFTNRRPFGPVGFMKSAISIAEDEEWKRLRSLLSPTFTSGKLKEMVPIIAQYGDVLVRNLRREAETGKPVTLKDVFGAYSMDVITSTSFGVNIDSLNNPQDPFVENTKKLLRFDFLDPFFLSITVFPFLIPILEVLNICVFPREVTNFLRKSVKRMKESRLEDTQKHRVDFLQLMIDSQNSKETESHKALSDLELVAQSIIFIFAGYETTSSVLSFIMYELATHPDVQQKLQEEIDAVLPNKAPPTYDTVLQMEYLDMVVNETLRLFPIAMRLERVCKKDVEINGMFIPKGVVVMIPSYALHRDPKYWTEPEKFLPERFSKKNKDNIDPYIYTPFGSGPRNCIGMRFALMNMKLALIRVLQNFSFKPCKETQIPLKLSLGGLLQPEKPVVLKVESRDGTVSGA
Chain of Apoptosis regulator Bcl-2 (Homo sapiens) (P10415 whole entry, looked up): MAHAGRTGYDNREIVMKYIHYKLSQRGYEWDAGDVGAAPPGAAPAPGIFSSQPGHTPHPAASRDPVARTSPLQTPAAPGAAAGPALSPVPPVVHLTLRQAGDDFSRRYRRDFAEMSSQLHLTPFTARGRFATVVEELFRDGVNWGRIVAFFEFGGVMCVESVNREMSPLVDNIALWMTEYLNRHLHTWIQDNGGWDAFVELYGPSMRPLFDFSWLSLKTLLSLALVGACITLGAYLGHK
Chain of Cytochrome P450 2C19 (Homo sapiens) (P33261 whole entry, looked up): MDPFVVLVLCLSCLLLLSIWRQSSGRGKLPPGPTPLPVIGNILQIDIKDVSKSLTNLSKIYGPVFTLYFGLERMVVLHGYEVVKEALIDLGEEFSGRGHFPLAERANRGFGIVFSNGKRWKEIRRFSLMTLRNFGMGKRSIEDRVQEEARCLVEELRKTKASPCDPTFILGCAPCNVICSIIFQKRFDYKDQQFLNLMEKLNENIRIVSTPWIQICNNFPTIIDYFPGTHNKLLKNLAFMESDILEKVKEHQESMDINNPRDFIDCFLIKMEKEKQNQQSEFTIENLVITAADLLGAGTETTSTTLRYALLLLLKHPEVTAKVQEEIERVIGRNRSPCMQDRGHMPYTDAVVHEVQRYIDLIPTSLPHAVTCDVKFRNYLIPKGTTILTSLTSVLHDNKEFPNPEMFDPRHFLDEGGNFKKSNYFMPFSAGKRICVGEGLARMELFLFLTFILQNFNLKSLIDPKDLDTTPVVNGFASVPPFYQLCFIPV
Chain of Caspase-3 (Homo sapiens) (P42574 whole entry, looked up): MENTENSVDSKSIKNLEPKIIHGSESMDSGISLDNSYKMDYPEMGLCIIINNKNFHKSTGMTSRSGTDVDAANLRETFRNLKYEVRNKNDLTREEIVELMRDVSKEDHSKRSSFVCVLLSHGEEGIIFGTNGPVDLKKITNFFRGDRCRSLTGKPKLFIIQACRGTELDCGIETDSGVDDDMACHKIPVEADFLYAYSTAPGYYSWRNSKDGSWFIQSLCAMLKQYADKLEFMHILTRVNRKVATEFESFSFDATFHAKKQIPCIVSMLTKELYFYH

Regarding `CC(C)(C)[C@@H](O)[C@@H](Cc1ccc(Cl)cc1)n1cncn1`, the molecule was classed as inactive in [1], in [2], in [3], in test [4], in [5] and in test [6]. Moreover, the result in test [7], in test [8], in [9], in test [10], in test [12] and in [15] was inactive. For the same molecule, the AC50 (in general, the concentration giving half of the maximal activity seen) in test [11] was 50 µM (active); in test [13] it was 3.37 µM (active); in test [14] it was 7.33 µM (active); in test [16], 50 µM (active); in [17], 7.74 µM (active).
`CC(=O)[C@H]1CC[C@H]2[C@@H]3CCC4=CC(=O)CC[C@]4(C)[C@H]3CC[C@]12C`: the result in test [1], in [9] and in [10] was inactive. Also, the AC50 in test [2] was 27 µM (active); in [3], 88.7 µM (active); in [4], 24.4 µM (active); in [5], 12.8 µM (active); in test [6] it was 34 µM (active); in test [7], 23 µM (active). Further, the half-maximal activity concentration (AC50) in test [11] is 25.4 µM (active); in test [12], 82.2 µM (active); in test [13] it was 32.6 µM (active); in test [14], 39.6 µM (active); in test [15], 37.2 µM (active); in test [18], 38.5 µM (active). Besides, the figures for the concentration at half-maximal activity (AC50) in test [16], in test [19] and in test [17] were 25.7 µM (active), 31.1 µM (active) and 36 µM (active), respectively.
For `CCN(Cc1c(F)cccc1Cl)c1c([N+](=O)[O-])cc(C(F)(F)F)cc1[N+](=O)[O-]`, the result in test [1], in test [2], in test [3], in test [5], in [7] and in [8] was inactive. Also, the call in test [9], in test [10], in test [12] and in test [15] was inactive. For the same molecule, the AC50 in test [4] was 50 µM (active); in [6], 26.7 µM (active); in test [11] it was 13.3 µM (active); in test [13], 12.7 µM (active); in test [14] it was 12.9 µM (active); in [16] it was 40.9 µM (active). In test [17], the AC50 was 8.01 µM (active).

Values taken from PubChem BioAssay (EPA / NIEHS).
